Results with a measured potency or affinity are listed apart. Activity calls are given as the source filed them.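 The calls were made as follows: active = cytotoxic compounds whose fitted half-maximal concentration is at most twice the top valid tested dose; inconclusive = flat curve showing 30 to 70% signal loss, or poor fit; inactive = the rest.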
Assay: viability loss in A549 lung cells – cell-based, 24 h, CellTiter-Glo luminescence, cherry-picks, cytotoxicity control, dose response (AID 1053115)

Compound	outcome
C[C@@H]1CN([C@@H](C)CO)S(=O)(=O)c2ccc(C#C[C@@H](C)O)cc2O[C@@H]1CN(C)Cc1ccc(-c2ccccc2)cc1	inactive
CN1c2ccc(C#Cc3cccnc3)cc2[C@@H]2[C@@H](CCN2C(=O)C2CCCCC2)[C@H]1CO	inactive
C[C@@H](O)C#Cc1ccc2c(c1)O[C@@H](CN(C)Cc1ccncc1)[C@@H](C)CN([C@@H](C)CO)S2(=O)=O	inactive
C[C@H]1CCCCO[C@H](CN(C)S(=O)(=O)c2ccc(Cl)cc2)[C@@H](C)CN([C@@H](C)CO)C(=O)c2cc(NC(=O)Nc3ccc(F)cc3)ccc2O1	inactive
CCCNC(=O)C[C@H]1CC[C@@H]2[C@@H](COc3ccc(NC(=O)CCC)cc3C(=O)N2C)O1	inactive
COc1ccccc1CN1CC[C@H]2[C@H](CO)Nc3ccc(-c4ccc(C(=O)N(C)C)cc4)cc3[C@H]21	inactive
C[C@H](O)C#Cc1ccc2c(c1)O[C@H](CN(C)Cc1ccccc1)[C@@H](C)CN([C@@H](C)CO)S2(=O)=O	inactive
C[C@H](O)C#Cc1ccc2c(c1)O[C@H](CN(C)Cc1ccc(-c3ccccc3)cc1)[C@H](C)CN([C@@H](C)CO)S2(=O)=O	inactive
C[C@H](O)C#Cc1ccc2c(c1)O[C@@H](CN(C)Cc1ccccc1)[C@H](C)CN([C@H](C)CO)S2(=O)=O	inactive
CN1c2ccc(C#Cc3cccnc3)cc2[C@@H]2[C@@H](CCN2C(=O)C2CCC2)[C@H]1CO	inactive
CCCNC(=O)c1cc2c(c(-c3cccc(-c4cccc(F)c4)c3)n1)[C@H](CCO)N([S@@](=O)C(C)(C)C)C2	inactive
C[C@H](O)C#Cc1ccc2c(c1)O[C@@H](CN(C)Cc1ccccc1)[C@H](C)CN([C@@H](C)CO)S2(=O)=O	inactive
CN1c2ccc(C#Cc3cccnc3)cc2[C@H]2[C@H](CCN2C(=O)C2CCCCC2)[C@H]1CO	inactive
C[C@@H]1CN([C@@H](C)CO)S(=O)(=O)c2ccc(C#C[C@@H](C)O)cc2O[C@H]1CN(C)Cc1ccccc1	inactive
Cc1noc(C)c1S(=O)(=O)Nc1ccc2c(c1)C(=O)N([C@@H](C)CO)C[C@@H](C)[C@H](CN(C)S(=O)(=O)c1cccs1)O2	inactive
CN(C)C(=O)c1ccc(-c2cccc(-c3nc(C(=O)NC4CCCCC4)cc4c3[C@@H](CCO)N([S@](=O)C(C)(C)C)C4)c2)cc1	inactive
C[C@@H]1CN([C@H](C)CO)S(=O)(=O)c2ccc(C#C[C@@H](C)O)cc2O[C@@H]1CN(C)Cc1ccc(-c2ccccc2)cc1	inactive
C[C@@H]1CN([C@@H](C)CO)S(=O)(=O)c2ccc(C#C[C@@H](C)O)cc2O[C@@H]1CN(C)Cc1ccccc1	inactive
C[C@@H](O)C#Cc1ccc2c(c1)O[C@@H](CN(C)Cc1cccnc1)[C@@H](C)CN([C@@H](C)CO)S2(=O)=O	inactive
C[C@H](O)C#Cc1ccc2c(c1)O[C@H](CN(C)Cc1ccccc1)[C@H](C)CN([C@H](C)CO)S2(=O)=O	inactive
CN1c2ccc(C#Cc3cccnc3)cc2[C@@H]2[C@@H](CCN2C(=O)C2CCC2)[C@@H]1CO	inactive
C[C@H](O)C#Cc1ccc2c(c1)O[C@H](CN(C)Cc1ccccc1)[C@H](C)CN([C@@H](C)CO)S2(=O)=O	inactive

— PubChem BioAssay AID1053115 (Broad Institute, 2014)
